Several values for one entry are separate records, joined by “and”; a condition that tells them apart may be missing. Identical values can stand only once. Inconclusive results are not listed. Entries that show only a call come without a potency. Values without a mark were called inactive. Activity calls are given as the source filed them. Calls follow the shape of the full dose curve.

Drawing on PubChem BioAssay (Tox21), this text covers Potency and viability change, negative = cytotoxic for 40 compounds.
Potency is read from the fitted curve at half-maximal effect.

This experiment can be described thus: qHTS assay for small molecule agonists of the antioxidant response element (ARE) signaling pathway - cell viability counter screen (AID 743203). Also: nearly all actives have a fitted effect of over 55% in size. Conditions: ARE-bla HepG2 viability, CellTiter-Glo luminescence, 16 h; series mostly up to 73.3 µM. From the text:
National Center for Advancing Translational Sciences [NCATS]
NIH Chemical Genomics Center [NCGC]
U.S. Environmental Protection Agency [EPA]
National Institutes of Environmental Health Sciences [NIEHS]
National Toxicology Program [NTP]
U.S. Food and Drug Administration [FDA]
Oxidative stress has been implicated in the pathogenesis of a variety of diseases ranging from cancer to neurodegeneration. The antioxidant response element (ARE) signaling pathway plays an important role in the amelioration of oxidative stress. The CellSensor ARE-bla HepG2 cell line (Invitrogen) can be used for analyzing the Nrf2/antioxidant response signaling pathway. Nrf2 (NF-E2-related factor 2) and Nrf1 are transcription factors that bind to AREs and activate these genes. The CellSensor ARE-bla Hep G2 cell line contains a beta-lactamase reporter gene under control of the Antioxidant Response Element (ARE) stably integrated into HepG2 cells. The activation of the report gene under culture conditions can be detected by fluorescence intensity. This cell line has been used to screen the Tox21 10K compound library to identify agonists that induce oxidative stress. The cytotoxicity of the Tox21 compound library against the ARE-bla cell line was tested in parallel by measuring the cell viability using CellTiter-Glo assay (Promega, Madison, WI) in the same wells.
Tox21 Assay Protocol Summary:
ARE-bla HepG2 cells were dispensed at 2,000 cells/5 ul/well in 1536-well white wall/solid bottom plates using a Multidrop Combi (ThermoFisher Scientific, Waltham, MA) dispenser. After the assay plates were incubated at 37C/5% CO2 for 5 hrs, 23 nL of compounds dissolved in DMSO, positive controls or DMSO only was transferred to the assay plate by a pintool work station (Kalypsys, San Diego, CA). The plates were incubated at 37C/5% CO2 for 16 hrs, followed by addition of 4 ul/well of CellTiter-Glo reagent into the assay plates using a Flying Reagent Dispenser (Aurora Discovery, San Diego, CA). After 30 min incubation at room temperature, the luminescence intensity in the assay plates was measured using a ViewLux (PerkinElmer, Shelton, CT) plate reader.
On the technique in general: qHTS replaces the single test concentration by a dilution series.
Consider `CC(C)(C)c1ccc(C(O)CCCN2CCC(C(O)(c3ccccc3)c3ccccc3)CC2)cc1` (stereo not given), for which the Potency is 11.9 µM (active). Consider `O=C(O)c1cc(O)c2ccccc2c1O`, for which the Potency is 30.6 µM (active).

`CC(C)NC[C@@H](O)COc1ccc(CC(N)=O)cc1`: the Potency result is “inactive”. Still for that read-out and setting: the value for `COC(=O)c1ccccc1C` was “inactive”; that for `C/C=C/C=C/COC(=O)C(C)C` was “inactive”. Same read-out and setting: in the case of `Clc1ccnc(Cl)n1` it was “inactive”; in that of `O=C(O)Cc1ccc2c(c1)C(=O)c1ccccc1CO2`, “inactive”. Same read-out and setting: the value for `CCN1C(=O)c2ccccc2C1Nc1ccc(OCCN2CCCCC2)cc1` (stereo not given) was “inactive”. For `CCn1c2ccccc2c2cc([N+](=O)[O-])ccc21`, the Potency entry is “inactive”. For the compound `O=C(O)CN(CCN(CC(=O)O)CC(=O)O)CC(=O)O`, the viability change, negative = cytotoxic was -5.36% [at 3.74 µM].

`CCCC(=O)OCCc1ccccc1`: the Potency result is “inactive”. Still for that read-out and setting: the value for `Cl[Si](Cl)(c1ccccc1)c1ccccc1` was “inactive”. As to `C=CCCC(=O)/C=C/C1C(C)=CCCC1(C)C` (stereo not given), the Potency result is “inactive”. Still for that read-out and setting: the value for `C#CC1(O)CC[C@H]2[C@@H]3CCC4=CCCC[C@@H]4[C@H]3CC[C@@]21C` (stereo not given in full) was 61.1 µM (active) and 13.3 µM (active); that for `C=C(C)c1cccc(C(=C)C)c1` was “inactive”. Same read-out and setting: in the case of `CC(=O)c1ccc(C(C)=O)cc1` it was “inactive”; in that of `CCCC1CCC(=O)CC1`, “inactive”; in that of `O=S(=O)(O)c1ccccc1/C=C/c1ccc(-c2ccc(/C=C/c3ccccc3S(=O)(=O)O)cc2)cc1`, “inactive”.

Turning to `OC[C@@H](O)[C@@H](O)CO`, the Potency result is “inactive”. Still for that read-out and setting: the value for `CC[N+](CC)(CC)CCOC(=O)C(C1CCCC1)C1CCCC1` was “inactive”; that for `CCC(C)n1ncn(-c2ccc(N3CCN(c4ccc(OC[C@H]5CO[C@](Cn6cncn6)(c6ccc(Cl)cc6Cl)O5)cc4)CC3)cc2)c1=O` (stereo not given in full) was “inactive”. For the compound `CCCCC/C=C\C/C=C\CCCCCCCC(=O)O`, the Potency result was “inactive”. In the case of `COc1ccc2c(c1)c(CC(=O)OC/C=C(\C)CC/C=C(\C)CCC=C(C)C)c(C)n2C(=O)c1ccc(Cl)cc1`, the Potency entry was “inactive”. Consider `O=C(O)Cc1ccccc1Nc1c(Cl)cccc1Cl`, for which the Potency result was “inactive”. The same measure, in the same setting: the value for `CC1=Nc2ccccc2C1(C)C` was “inactive”; that for `Nc1ccc(NCCO)c([N+](=O)[O-])c1` was “inactive”. On to `CC(C)(c1cc(Br)c(OCC(Br)CBr)c(Br)c1)c1cc(Br)c(OCC(Br)CBr)c(Br)c1` (stereo not given), for which the Potency entry was “inactive”. On the same count and under the same terms, in the case of `O=C1CCc2cc(OCCCCc3nnnn3C3CCCCC3)ccc2N1` it was “inactive”. On the same count and under the same terms, the value for `Sc1nc2ccccc2s1` was “inactive”; that for `Nc1nc(-c2ccccc2)cs1` was “inactive”.

As to `CC(C)=CCC1=C(O)c2ccccc2C(=O)C1=O`, the Potency result was “inactive”.

As to `Nc1nc2c(ncn2COCCO)c(=O)[nH]1`, the Potency result is “inactive”.

With `O=C1CCCCCCCCCCCCCCCO1`, the Potency result was “inactive”. The same measure, in the same setting: in the case of `Cc1cc(C(C)(C)C)c(O)c(C)c1Cn1c(=O)n(Cc2c(C)cc(C(C)(C)C)c(O)c2C)c(=O)n(Cc2c(C)cc(C(C)(C)C)c(O)c2C)c1=O` it was “inactive”; in that of `Cc1c2ccccc2c(C)c2c1ccc1ccccc12`, 24.3 µM (active); in that of `Nc1ccc(Oc2ccc(Cl)cc2)cc1`, “inactive”.

Take `CC(=O)Oc1cc2c(s1)CCN(C(C(=O)C1CC1)c1ccccc1F)C2` (stereo not given): the Potency result is “inactive”.

`Cc1ccc(N/N=c2\c(=O)cc/c(=N\Nc3ccc(S(=O)(=O)O)cc3)c2=O)c(C)c1`: the Potency result was “inactive”. The same measure, in the same setting: in the case of `Cc1cc(-n2nc3ccc(Cl)cc3n2)c(O)c(C(C)(C)C)c1` it was “inactive”; in that of `Cc1c(C)c([N+](=O)[O-])c(C(C)(C)C)c([N+](=O)[O-])c1C`, “inactive”.
